We go through 40 compounds from ChEMBL document CHEMBL3988442, “University of Dundee, Small-Polar-MMV Screening Library” (2021).

Potency and affinity values are given separately.

Sequence of Protein translocase subunit SecA (Escherichia coli (strain K12)) (P10408 whole entry): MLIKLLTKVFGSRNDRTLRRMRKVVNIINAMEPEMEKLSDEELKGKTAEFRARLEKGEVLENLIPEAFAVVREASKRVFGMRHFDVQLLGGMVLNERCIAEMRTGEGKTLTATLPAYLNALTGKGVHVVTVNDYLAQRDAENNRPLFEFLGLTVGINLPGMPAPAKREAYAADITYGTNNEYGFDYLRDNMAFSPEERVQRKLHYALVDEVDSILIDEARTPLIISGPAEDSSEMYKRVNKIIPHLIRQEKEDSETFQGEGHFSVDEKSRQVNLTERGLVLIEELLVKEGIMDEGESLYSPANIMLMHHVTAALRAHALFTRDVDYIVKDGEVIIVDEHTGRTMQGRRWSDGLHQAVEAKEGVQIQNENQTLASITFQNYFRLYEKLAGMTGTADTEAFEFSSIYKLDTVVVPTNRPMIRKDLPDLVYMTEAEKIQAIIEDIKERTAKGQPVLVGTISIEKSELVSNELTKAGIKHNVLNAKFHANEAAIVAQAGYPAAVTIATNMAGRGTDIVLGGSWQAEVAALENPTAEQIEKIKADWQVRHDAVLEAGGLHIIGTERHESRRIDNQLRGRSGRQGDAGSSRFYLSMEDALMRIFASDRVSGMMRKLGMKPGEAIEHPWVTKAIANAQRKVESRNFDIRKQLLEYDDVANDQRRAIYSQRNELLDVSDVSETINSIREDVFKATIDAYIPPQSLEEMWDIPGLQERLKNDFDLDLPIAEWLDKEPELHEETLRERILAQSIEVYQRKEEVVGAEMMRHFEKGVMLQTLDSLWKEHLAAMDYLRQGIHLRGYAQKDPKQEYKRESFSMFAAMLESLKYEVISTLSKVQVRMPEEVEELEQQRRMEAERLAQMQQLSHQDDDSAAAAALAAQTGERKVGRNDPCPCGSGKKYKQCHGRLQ

This assay concerns the target Protein translocase subunit SecA (Escherichia coli (strain K12)) (UniProt P10408). The assay can be described thus: Assay to Identify E. coli SecA ATPase Inhibitors. The class given is functional. Also noted: scale not given: direction of the effect not stated beside the values. Conditions: 30 µM.
With `c1cnn(Cc2nnc(C3CCN(C4CCOCC4)CC3)n2C2CC2)c1`, the Percent Effect is -7.04%. On to `CCOc1ccccc1C(CC(=O)Nc1ccc(C)cn1)NC(C)=O` (stereo not given), for which the Percent Effect was -3.17%. Take `Cc1nc(C)n(CC2CN(Cc3cccnc3)CCO2)n1` (stereo not given): the Percent Effect was -3.52%.

For the compound `CCOc1ccc(C#N)cc1NCC(=O)Nc1cc(F)ccc1F`, the Percent Effect was -4.77%. For the compound `COCC1CN(C(=O)C2=CCCCC2)Cc2cnn(CC3CC3)c21` (stereo not given), the Percent Effect was -1.86%. The same measure for `O=S1(=O)COCCN1Cc1cccc(Cl)c1`: -1.74%. The same measure for `COCCN(Cc1nc2c(cnn2C)c(=O)[nH]1)Cc1ccco1`: -2.48%; for `O=C(c1ccc(F)cc1)N1CCN2C[C@H](OCc3ccccn3)C[C@H]2C1`: -5.08%. The same measure for `CCO[C@@H]1CCN(C(=O)c2ccc[nH]2)[C@@H]1Cc1cnn(C)c1`: -3.08%; for `O=C1C[C@H]2[C@@H](CCN2C(=O)c2ccccc2)N1CCN1CCOCC1`: -2.13%. As for `CC(NC(=O)NCCCn1cccn1)c1ccc2c(c1)NC(=O)CO2` (stereo not given), the Percent Effect is -6.96%. The same measure for `CCc1nc(C(=O)N2CCCC2)nn1-c1ccccc1Cl`: -7.61%; for `CN(CCOc1cccc(CNC(=O)C2CC2)c1)C1CCOCC1`: -3.16%. Consider `CC(C)C1CN(C(=O)c2ccc(N3CCCC3)nc2)CCS1` (stereo not given), for which the Percent Effect is -4.92%. The same measure for `O=C(CCn1ccccc1=O)Nc1ccc(F)c(Cl)c1`: -5.08%.

Turning to `CCS(=O)(=O)c1ccccc1N1CCC(NC(=O)NC2CCCC2)CC1`, the Percent Effect is -5.55%. Under `O=C(NS(=O)(=O)c1cc(Cl)sc1Cl)c1cccc2c1OCCO2` stands -8.74%; under `CN(C)C(=O)CNC(=O)c1ccc(Cl)cc1F`, -6.12%; under `COc1cccc(N2CCN(CCC(=O)NC3CCCC3)CC2)c1`, -4.61%.

Turning to `c1csc(CN2Cc3nccn3CC(Cn3cncn3)C2)n1` (stereo not given), the Percent Effect turned out to be 1.97%.

In the case of `Cc1cc2nc(SCC(=O)N3CCCC3)n(-c3ccccc3)c(=O)c2[nH]1`, the Percent Effect is -2.59%. Under `Cc1ccc(CN2CCCC3(CCN(S(C)(=O)=O)C3)C2)o1` (stereo not given) stands -3.67%; under `CC(NC(=O)NCC1(N2CCCCC2)CCCCC1)c1nncn1C` (stereo not given), -6.18%.

In the case of `CCOc1ncccc1C(=O)N(C)Cc1ncc(C)c(OC)c1C`, the Percent Effect is -0.0989%. The same measure for `Cc1cc(C[C@@H]2COC[C@H]2NCc2ccc(Br)s2)on1`: -7.36%; for `CC(C)N1CCC(Cc2cncc(-c3ccccc3C(=O)O)n2)CC1`: -3.85%; for `Cc1ccc2oc(CNC(C)c3nnc4n3CCCC4)cc2c1` (stereo not given): -2.09%.

For the compound `CC(=O)N1CCN(C(=O)NCc2csc(Br)c2)CC1`, the Percent Effect is -7.09%.

On to `CCc1noc(C(C)N2CCN(Cc3nc(C)c(C)o3)CC2)n1` (stereo not given), for which the Percent Effect was -2.85%.

`CC(C)c1csc(C2CCCN(C(=O)c3ncccn3)C2)n1` (stereo not given): the Percent Effect is -4.12%. With `CC(C)(C)N1CC(C(=O)N2CCN(CCn3cccc3)CC2)CC1=O` (stereo not given), the Percent Effect is -6.81%. The same measure for `CC(C)c1nc(C2CCCN2CCc2ccncc2)no1` (stereo not given): -3.81%. Under `CC(=O)NCc1ccc(C(=O)N2CCCC2c2cnn(C)c2)o1` (stereo not given) stands -4.23%. The same measure for `CC(C)NC(=O)c1n[nH]c(-n2cnnc2)n1`: -5.17%; for `Cc1cc(C)n(CC2CN(Cc3nc(-c4ccoc4)no3)CCO2)n1` (stereo not given): -0.455%; for `Cc1nn(C)c(N2CCOCC2)c1CNCc1ccc(Cl)s1`: -3.24%. Regarding `CC(=O)N1CCCN(c2nccc(-c3cn(C)nc3C)n2)CC1`, the Percent Effect was -5.23%. The same measure for `Cc1scc(C(=O)N2CCC3(CCCN(C)C3=O)C2)c1-c1ccccc1` (stereo not given): -0.994%. Under `Cc1cccc2[nH]c(C3CCN(C(=O)c4ccnn4C)CC3)nc12` stands -4.98%; under `Cc1cccc(CN2CCc3c(nc(N4CCCCC4C)[nH]c3=O)C2)n1` (stereo not given), -3.88%.
